Laboratory results: PubChem BioAssay (NCATS)
Inconclusive results are not listed. The source made the active and inactive calls. Calls follow the shape of the dose curve; as a rule, active = well fitted inhibition curve with a large enough effect; inconclusive = small, poorly fitted or top-dose-only effect; inactive = flat fitted curve, though single readings scatter.

Tests used:
Test in all cases: Cytotoxic Profiling of Annotated Libraries Using Quantitative High-Throughput Screening (AID 1296008); also: nearly all actives have a fitted effect of over 60% in size
Conditions in all cases: Five cell lines viability, CellTiter-Glo ATP luminescence, 48-72 h; max response: hits give low values
CRL-7250 = system: CRL-7250
Method in brief: (§1)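 Compounds were pin-transferred onto cells and incubated 48 or 72 hr at 37 degree Celsius, 95% humidity. CellTiter-Glo was added, plates sat 10 min at room temperature, then ATP-coupled luminescence was imaged as the viability read-out.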

HaCat = system: HaCat
Method in brief: as §1

KB-3-1 = system: KB-3-1
Method in brief: as §1

NIH3T3 = system: NIH3T3
Method in brief: as §1
% is scaled to controls: 0 for no effect and ±100 for the full control effect; potency is read from the fitted curve at half-maximal effect.

CC1(C=O)CCCC2(C)C1CCC13CC(CO)C(CCC12)C3 (centres undefined)
inactive: outcome (CRL-7250) | max response (HaCat) 3.29% | max response (KB-3-1) 7.38% | max response (NIH3T3) -4.47%

COc1cc2c(cc1O)C1(Cc3ccc4c(c3C1O)OCO4)[N+](C)([O-])CC2 (centres undefined)
inactive: outcome (CRL-7250) | max response (HaCat) -20.1% | outcome (KB-3-1) | max response (NIH3T3) -2.31%

CC(O)(C(=O)C1CC1(CO)COC1OC(CO)C(O)C(O)C1O)C1C(O)CC2C3CC=C4CC(O)CC(O)C4(C)C3C(O)CC21C (centres undefined)
active: Potency (CRL-7250) 432 nM | Potency (HaCat) 1720 nM | Potency (KB-3-1) 769 nM
inactive: max response (NIH3T3) 0.504%

Cc1ccc(C)c(NC(=O)[C@@H]2CCCN2S(=O)(=O)c2cccc3cccnc23)c1
inactive: max response (CRL-7250) -9.22% | max response (HaCat) -26.4% | max response (KB-3-1) 9.71% | max response (NIH3T3) -29.5%

C[C@@]12C(=O)N(c3ccc(C(=O)Nc4cccc5cccnc45)cc3)C(=O)[C@@H]1[C@@H]1C=C[C@H]2C1
inactive: max response (CRL-7250) -9.69% | max response (HaCat) -0.616% | max response (KB-3-1) -11.1% | outcome (NIH3T3)

O=C(NCCCc1ccccc1)C1CCC(CNS(=O)(=O)c2cccc3nsnc23)CC1 (centres undefined)
inactive: max response (CRL-7250) -1.65% | max response (HaCat) -4.58% | max response (KB-3-1) -11.8% | max response (NIH3T3) -18.1%

CC1(C)CCC2(C(=O)OC3OC(COC4OC(CO)C(O)C(O)C4O)C(O)C(O)C3O)CCC3(C)C(=CCC4C5(C)CCC(OC6OCC(O)C(O)C6O)C(C)(C)C5CCC43C)C2C1O (centres undefined)
inactive: max response (CRL-7250) -0.133% | max response (HaCat) -3.21% | outcome (KB-3-1) | max response (NIH3T3) -18.4%

CC(=O)O[C@@H]1C[C@]2(C)[C@@]3(CCC4[C@@]5(C)CC[C@H](O[C@@H]6O[C@H](C(=O)O)[C@@H](O)[C@H](OC7OC(CO)C(O)C(O)[C@H]7O[C@@H]7O[C@@H](C)[C@H](O)[C@@H](O)[C@H]7O[C@@H]7OC[C@](O)(CO)[C@H]7O)[C@H]6OC6OC(CO)C(O)C(O)C6O)C(C)(C)C5CC[C@]42C)OC[C@@]12CCC(C)(C)CC23 (some centres undefined)
inactive: max response (CRL-7250) -2.03% | max response (HaCat) 0.508% | max response (KB-3-1) -5.11% | max response (NIH3T3) 0.621%

COc1cc2ncnc(Nc3ccc(F)c(Cl)c3)c2cc1O
active: Potency (HaCat) 1300 nM
inactive: outcome (CRL-7250) | max response (KB-3-1) -4.6% | outcome (NIH3T3)

Cc1cn2c(n1)Cc1ccc(Cl)cc1C(c1ccc(N)cc1)=N2
inactive: max response (CRL-7250) -3.82% | max response (HaCat) 1.21% | max response (KB-3-1) 1.16% | max response (NIH3T3) -15.7%

Cn1cc(C2=C(c3coc4ccccc34)C(=O)NC2=O)c2cc(Br)ccc21
inactive: max response (CRL-7250) 2.54% | max response (HaCat) 3.32% | outcome (KB-3-1) | outcome (NIH3T3)
